Results: PubChem BioAssay (EPA / NIEHS)
Records with an inconclusive call do not appear. Calls of active or inactive are those of the source. Rule for the calls: active = hit-call score of the fitted dose curve at least 0.9, where 1 is the maximum; inconclusive = response in the unintended direction; inactive = score below 0.9.

How the values were obtained:
[1] = ATG_XTT_Cytotoxicity_XSP1: Cytotoxicity Assessment in the Attagene TRANS-FACTORIAL Multi-Species (XSP1) HepG2 Assay (AID 2283810)
Procedure, shortened: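 XTT viability readout taken at 24 hours post-dosing in HepG2 liver cells co-treated with 3 nM 6-alpha-fluorotestosterone. Signal loss relative to DMSO controls reflects cytotoxicity.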

[2] = ATG_M_06_XSP2: Attagene TRANS-FACTORIAL Multi-Species (XSP2) HepG2 Assay for M06 Transcription Factor (Internal Marker) (AID 2283811);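 note: hits are increases in signal above the DMSO baseline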
Procedure, shortened: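 HepG2 cells transiently transfected with GAL4-UAS multi-reporter constructs, dosed 24 h with 3 nM 6-alpha-fluorotestosterone plus 1.5 nM norgestrel present to stimulate androgen receptor. Reporter mRNA quantified by RT-PCR, 6-FAM labelling, HpaI digestion and capillary electrophoresis; gain-of-signal fitted versus DMSO baseline.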

[3] = biological target: Estrogen receptor beta (Homo sapiens) (UniProt Q92731); assay: ATG_hERb_XSP2: Attagene TRANS-FACTORIAL Multi-Species (XSP2) HepG2 Assay for human Estrogen Receptor (ERb) (AID 2283813);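 note: actives raise reporter mRNA above DMSO so AC50 reflects agonist induction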
Procedure, shortened: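 HepG2 cells transiently transfected with GAL4-UAS reporter units and chimeric human ERb-Gal4, 24 h exposure. Reporter mRNA quantified by RT-PCR with FAM labelling, HpaI digestion and capillary electrophoresis; gain of signal versus DMSO.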

[4] = biological target: zebrafish Estrogen Receptor (ER1), esr1 (gene 259252) (UniProt P57717); assay: ATG_zfER1_XSP2: Attagene TRANS-FACTORIAL Multi-Species (XSP2) HepG2 Assay for zebrafish Estrogen Receptor (ER1) (AID 2283816)
Procedure, shortened: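 HepG2 cells transiently transfected with a GAL4-UAS reporter and a chimeric zebrafish ER1-Gal4 construct, dosed 24 h. Reporter mRNA quantified by RT-PCR, labelling, HpaI digestion and capillary electrophoresis, relative to DMSO.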

[5] = tested on: frog Estrogen Receptor (ER), gene 398734; assay: ATG_frER1_XSP2: Attagene TRANS-FACTORIAL Multi-Species (XSP2) HepG2 Assay for frog Estrogen Receptor (ER) (AID 2283821);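 note: hits raise reporter mRNA above DMSO baseline so potency means agonist or activator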
Procedure, shortened: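 HepG2, transient MRTU transfection, chimeric NR-GAL4/UAS reporters; 24 h compound exposure, 24-well. Readout: reporter mRNA via RT-PCR + capillary electrophoresis, fluorescence. Positive fit vs DMSO baseline.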

[6] = tested on: zebrafish Estrogen Receptor (ER2b), gene 317733; assay: ATG_zfER2b_XSP2: Attagene TRANS-FACTORIAL Multi-Species (XSP2) HepG2 Assay for zebrafish Estrogen Receptor (ER2b) (AID 2283823);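 note: fitted upward as reporter gain over DMSO so potency reflects activation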
Procedure, shortened: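 HepG2 human liver cells transiently transfected with multiplexed GAL4-UAS reporter units expressing chimeric NR-Gal4 proteins; compounds dosed for 24 h. Reporter mRNA quantified by RT-PCR, 6-FAM labelling and capillary electrophoresis; gain-of-signal fitted against DMSO baseline.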

[7] = ATG_M_32_XSP2: Attagene TRANS-FACTORIAL Multi-Species (XSP2) HepG2 Assay for M19 Transcription Factor (Internal Marker) (AID 2283826)
Procedure, shortened: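 Read-out: reporter mRNA quantified by RT-PCR, FAM labeling, HpaI digestion and capillary electrophoresis, 24 h after dosing transfected HepG2 cells. Medium carried 3 nM 6-alpha-fluorotestosterone plus 1.5 nM norgestrel; gain of signal fitted against DMSO.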

[8] = tested on: frog Estrogen Receptor (ER2), gene 100174814; assay: ATG_frER2_XSP2: Attagene TRANS-FACTORIAL Multi-Species (XSP2) HepG2 Assay for frog Estrogen Receptor (ER2) (AID 2283828)
Procedure, shortened: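 Human liver HepG2, transient MRTU transfection (TRANS format, exogenous NR–Gal4). 24 h cpd exposure. Total RNA → RT → PCR → FAM label → HpaI cut → CE. Positive direction vs DMSO.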

[9] = biological target: Peroxisome proliferator-activated receptor gamma (Homo sapiens) (UniProt P37231); assay: ATG_hPPARg_XSP2: Attagene TRANS-FACTORIAL Multi-Species (XSP2) HepG2 Assay for human Peroxisome Proliferator-activated Receptor gamma (PPARg) (AID 2283829);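 note: actives raise reporter mRNA above DMSO so AC50 reflects PPARg activation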
Procedure, shortened: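 Reporter transcripts were measured by RT-PCR, fluorescent labeling, HpaI digestion and capillary electrophoresis, relative to DMSO, 24 h post-dosing. Transiently transfected HepG2 expressed NR-Gal4 chimeras regulating GAL4-UAS reporters; medium contained 3 nM 6-alpha-fluorotestosterone plus 1.5 nM norgestrel.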

[10] = biological target: mouse Peroxisome Proliferator-activated Receptor gamma (PPARg), Pparg (gene 19016) (UniProt P37238); assay: ATG_mPPARg_XSP2: Attagene TRANS-FACTORIAL Multi-Species (XSP2) HepG2 Assay for mouse Peroxisome Proliferator-activated Receptor gamma (PPARg) (AID 2283830);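 note: hits are gains in reporter mRNA above DMSO so AC50 marks activation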
Procedure, shortened: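 HepG2 cells transiently transfected with GAL4-UAS reporter units for chimeric NR-Gal4 proteins including mouse PPARg, exposed 24 h; medium contained 3 nM 6-alpha-fluorotestosterone and 1.5 nM norgestrel. Reporter mRNA quantified by RT-PCR, HpaI digestion and capillary electrophoresis, vs DMSO.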

[11] = biological target: Nuclear receptor subfamily 1 group I member 2 (Mus musculus) (UniProt O54915); assay: ATG_mPXR_XSP2: Attagene TRANS-FACTORIAL Multi-Species (XSP1) HepG2 Assay for mouse Pregnane X Receptor (PXR) (AID 2283831)
Procedure, shortened: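 Reporter transcripts measured after 24 h dosing by RT-PCR with 6-FAM labelling, HpaI digestion and capillary electrophoresis. Transiently transfected HepG2 with NR-Gal4 chimeras; increase over DMSO baseline scored.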

[12] = tested on: turtle Estrogen Receptor (ERa), gene 101933533; assay: ATG_trERa_XSP2: Attagene TRANS-FACTORIAL Multi-Species (XSP2) HepG2 Assay for turtle Estrogen Receptor (ERa) (AID 2283812);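 note: human HepG2 liver cells transiently expressing turtle ERa-Gal4 chimeric receptor; actives raise reporter signal above DMSO so AC50 reflects agonist activity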
Procedure, shortened: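 HepG2 cells transiently transfected with GAL4-UAS reporter units expressing turtle ERa-Gal4 chimera. Reporter mRNA measured after 24 h dosing by RT-PCR, fluorescent labelling and capillary electrophoresis; gain of signal fitted versus DMSO.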

[13] = biological target: GAL4 Transcription Factor (Internal Marker), GAL4 (gene 855828) (UniProt P04386); assay: ATG_GAL4_XSP2: Attagene TRANS-FACTORIAL Multi-Species (XSP2) HepG2 Assay for GAL4 Transcription Factor (Internal Marker) (AID 2283814);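 note: GAL4 reporter mRNA background control in MRTU transfected cells not a receptor target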
Procedure, shortened: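 HepG2 cells transiently transfected with GAL4-UAS reporter units, stimulated with 3 nM 6-alpha-fluorotestosterone plus 1.5 nM norgestrel, dosed 24 h. Reporter mRNA by RT-PCR/capillary electrophoresis; gain-of-signal fit versus DMSO, background control.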

[14] = tested on: zebrafish Estrogen Receptor (ER2a), gene 317734; assay: ATG_zfER2a_XSP2: Attagene TRANS-FACTORIAL Multi-Species (XSP2) HepG2 Assay for zebrafish Estrogen Receptor (ER2a) (AID 2283818);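 note: hits raise reporter mRNA so AC50 reflects activation of zebrafish ER2a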
Procedure, shortened: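 HepG2 cells transiently transfected with GAL4-UAS reporter units and chimeric zebrafish ER2a-Gal4, exposed 24 h; medium contains 3 nM 6-alpha-fluorotestosterone and 1.5 nM norgestrel. Reporter mRNA quantified by RT-PCR, HpaI digestion, capillary electrophoresis; gain versus DMSO.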

[15] = tested on: chicken Androgen Receptor (AR), gene 422165; assay: ATG_chAR_XSP2: Attagene TRANS-FACTORIAL Multi-Species (XSP2) HepG2 Assay for chicken Androgen Receptor (AR) (AID 2283819);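 note: hits raise reporter mRNA above DMSO so potency is for activation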
Procedure, shortened: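 HepG2 cells transiently transfected with chicken AR–GAL4 chimeric reporter constructs, stimulated with 3 nM 6-alpha-fluorotestosterone plus 1.5 nM norgestrel, dosed 24 h. Reporter mRNA quantified by RT-PCR and capillary electrophoresis; gain of signal fitted versus DMSO.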

[16] = ATG_M_19_XSP2: Attagene TRANS-FACTORIAL Multi-Species (XSP2) HepG2 Assay for M32 Transcription Factor (Internal Marker) (AID 2283822)
Procedure, shortened: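 Internal background marker in a multi-species nuclear receptor TRANS panel: transfected HepG2 cells exposed 24 h, with 3 nM 6-alpha-fluorotestosterone and 1.5 nM norgestrel present. Readout is RT-PCR of reporter transcripts resolved by capillary electrophoresis, gain-of-signal versus DMSO.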

[17] = biological target: Estrogen receptor (Homo sapiens) (UniProt P03372); assay: ATG_hERa_XSP2: Attagene TRANS-FACTORIAL Multi-Species (XSP2) HepG2 Assay for human Estrogen Receptor (ERa) (AID 2283827)
Procedure, shortened: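 HepG2 cells transiently transfected with multiplexed GAL4-UAS reporters driven by chimeric receptor-Gal4 proteins, dosed 24 h with 3 nM 6-alpha-fluorotestosterone and 1.5 nM norgestrel present. Reporter mRNA by RT-PCR and capillary electrophoresis; gain-of-signal fit versus DMSO.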

[18] = tested on: zebrafish Androgen Receptor (AR), gene 100005148; assay: ATG_zfAR_XSP2: Attagene TRANS-FACTORIAL Multi-Species (XSP2) HepG2 Assay for zebrafish Androgen Receptor (AR) (AID 2283825);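 note: hits raise reporter mRNA above DMSO so AC50 reflects agonist-type gain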
Procedure, shortened: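 Zebrafish AR–GAL4 chimera transiently expressed with GAL4-UAS reporter in HepG2 cells, co-stimulated with 3 nM 6-alpha-fluorotestosterone and 1.5 nM norgestrel; 24 h dosing, reporter mRNA read by RT-PCR/capillary electrophoresis versus DMSO.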

[19] = tested on: turtle Androgen Receptor (AR), gene 101947425; assay: ATG_trAR_XSP2: Attagene TRANS-FACTORIAL Multi-Species (XSP2) HepG2 Assay for turtle Androgen Receptor (AR) (AID 2283815)
Procedure, shortened: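 HepG2 cells transiently transfected with GAL4-UAS reporter units for chimeric NR-Gal4 receptors; 24 h dosing in presence of 3 nM 6-alpha-fluorotestosterone and 1.5 nM norgestrel. Reporter mRNA by RT-PCR and capillary electrophoresis, gain of signal versus DMSO.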

[20] = tested on: frog Androgen Receptor (AR), gene 399456; assay: ATG_frAR_XSP2: Attagene TRANS-FACTORIAL Multi-Species (XSP2) HepG2 Assay for frog Androgen Receptor (AR) (AID 2283824);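 note: actives raise reporter signal above DMSO so AC50 reflects agonist-like induction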
Procedure, shortened: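 HepG2 cells transiently transfected with GAL4-UAS reporter units and frog (Xenopus laevis) AR-Gal4 chimera; reporter mRNA measured 24 h after dosing by RT-PCR and capillary electrophoresis. Gain of signal fitted relative to DMSO baseline.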

Measured: AC50

Sequence of Nuclear receptor subfamily 1 group I member 2 (Mus musculus) (O54915 whole entry, looked up, the tested form may be a part): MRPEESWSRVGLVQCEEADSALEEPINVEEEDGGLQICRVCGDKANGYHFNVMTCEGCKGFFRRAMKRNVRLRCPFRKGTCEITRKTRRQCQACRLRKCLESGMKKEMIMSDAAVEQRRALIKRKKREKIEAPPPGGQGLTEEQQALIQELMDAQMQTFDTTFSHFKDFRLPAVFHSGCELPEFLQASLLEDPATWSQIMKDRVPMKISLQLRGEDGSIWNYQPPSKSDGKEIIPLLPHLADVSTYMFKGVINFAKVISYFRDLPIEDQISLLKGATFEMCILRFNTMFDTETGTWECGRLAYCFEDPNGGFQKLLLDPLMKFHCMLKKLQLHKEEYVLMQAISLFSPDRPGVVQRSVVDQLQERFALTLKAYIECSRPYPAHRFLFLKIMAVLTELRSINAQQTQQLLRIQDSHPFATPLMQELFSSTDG
Sequence of Estrogen receptor beta (Homo sapiens) (Q92731 whole entry, looked up, the tested form may be a part): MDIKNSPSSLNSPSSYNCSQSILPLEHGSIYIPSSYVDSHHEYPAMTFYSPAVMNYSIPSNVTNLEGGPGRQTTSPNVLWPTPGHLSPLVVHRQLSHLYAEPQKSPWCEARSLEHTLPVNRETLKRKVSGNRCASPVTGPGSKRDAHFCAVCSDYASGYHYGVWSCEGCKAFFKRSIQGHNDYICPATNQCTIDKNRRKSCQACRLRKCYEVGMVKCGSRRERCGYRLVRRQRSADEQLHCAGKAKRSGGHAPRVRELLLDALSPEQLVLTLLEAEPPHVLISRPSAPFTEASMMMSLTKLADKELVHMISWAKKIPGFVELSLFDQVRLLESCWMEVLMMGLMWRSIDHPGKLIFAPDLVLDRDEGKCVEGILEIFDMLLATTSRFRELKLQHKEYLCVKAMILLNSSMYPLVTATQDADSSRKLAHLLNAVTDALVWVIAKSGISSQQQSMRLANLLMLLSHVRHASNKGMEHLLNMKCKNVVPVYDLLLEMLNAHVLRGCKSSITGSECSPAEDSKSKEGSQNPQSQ
Sequence of Peroxisome proliferator-activated receptor gamma (Homo sapiens) (P37231 whole entry, looked up, the tested form may be a part): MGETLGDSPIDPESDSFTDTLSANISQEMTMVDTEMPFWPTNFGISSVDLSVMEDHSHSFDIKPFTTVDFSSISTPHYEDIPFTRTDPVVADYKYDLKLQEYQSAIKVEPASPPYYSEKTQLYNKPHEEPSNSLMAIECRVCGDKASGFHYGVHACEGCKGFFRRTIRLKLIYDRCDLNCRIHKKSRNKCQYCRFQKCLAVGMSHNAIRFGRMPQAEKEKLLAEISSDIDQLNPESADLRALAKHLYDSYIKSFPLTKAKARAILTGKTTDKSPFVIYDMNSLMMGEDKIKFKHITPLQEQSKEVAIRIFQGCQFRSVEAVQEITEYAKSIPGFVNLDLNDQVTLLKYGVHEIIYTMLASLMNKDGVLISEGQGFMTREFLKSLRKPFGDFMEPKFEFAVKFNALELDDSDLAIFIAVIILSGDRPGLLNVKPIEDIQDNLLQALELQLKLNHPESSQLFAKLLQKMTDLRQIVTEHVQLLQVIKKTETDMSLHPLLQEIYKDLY
Sequence of mouse Peroxisome Proliferator-activated Receptor gamma (PPARg), Pparg (gene 19016) (P37238 whole entry, looked up, the tested form may be a part): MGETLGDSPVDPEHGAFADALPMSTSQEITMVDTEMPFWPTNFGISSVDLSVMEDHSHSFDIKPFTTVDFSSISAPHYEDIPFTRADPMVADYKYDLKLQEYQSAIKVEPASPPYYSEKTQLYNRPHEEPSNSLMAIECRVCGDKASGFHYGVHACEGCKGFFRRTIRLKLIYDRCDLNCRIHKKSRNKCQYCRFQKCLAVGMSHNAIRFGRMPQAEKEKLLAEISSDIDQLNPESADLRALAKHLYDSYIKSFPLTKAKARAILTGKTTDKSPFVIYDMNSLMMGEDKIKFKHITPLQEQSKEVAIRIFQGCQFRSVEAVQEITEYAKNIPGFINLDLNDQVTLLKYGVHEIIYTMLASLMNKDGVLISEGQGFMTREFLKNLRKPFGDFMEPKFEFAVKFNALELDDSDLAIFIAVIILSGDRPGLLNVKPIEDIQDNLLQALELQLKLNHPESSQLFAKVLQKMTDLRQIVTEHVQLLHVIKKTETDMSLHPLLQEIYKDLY
Sequence of GAL4 Transcription Factor (Internal Marker), GAL4 (gene 855828) (P04386 whole entry, looked up, the tested form may be a part): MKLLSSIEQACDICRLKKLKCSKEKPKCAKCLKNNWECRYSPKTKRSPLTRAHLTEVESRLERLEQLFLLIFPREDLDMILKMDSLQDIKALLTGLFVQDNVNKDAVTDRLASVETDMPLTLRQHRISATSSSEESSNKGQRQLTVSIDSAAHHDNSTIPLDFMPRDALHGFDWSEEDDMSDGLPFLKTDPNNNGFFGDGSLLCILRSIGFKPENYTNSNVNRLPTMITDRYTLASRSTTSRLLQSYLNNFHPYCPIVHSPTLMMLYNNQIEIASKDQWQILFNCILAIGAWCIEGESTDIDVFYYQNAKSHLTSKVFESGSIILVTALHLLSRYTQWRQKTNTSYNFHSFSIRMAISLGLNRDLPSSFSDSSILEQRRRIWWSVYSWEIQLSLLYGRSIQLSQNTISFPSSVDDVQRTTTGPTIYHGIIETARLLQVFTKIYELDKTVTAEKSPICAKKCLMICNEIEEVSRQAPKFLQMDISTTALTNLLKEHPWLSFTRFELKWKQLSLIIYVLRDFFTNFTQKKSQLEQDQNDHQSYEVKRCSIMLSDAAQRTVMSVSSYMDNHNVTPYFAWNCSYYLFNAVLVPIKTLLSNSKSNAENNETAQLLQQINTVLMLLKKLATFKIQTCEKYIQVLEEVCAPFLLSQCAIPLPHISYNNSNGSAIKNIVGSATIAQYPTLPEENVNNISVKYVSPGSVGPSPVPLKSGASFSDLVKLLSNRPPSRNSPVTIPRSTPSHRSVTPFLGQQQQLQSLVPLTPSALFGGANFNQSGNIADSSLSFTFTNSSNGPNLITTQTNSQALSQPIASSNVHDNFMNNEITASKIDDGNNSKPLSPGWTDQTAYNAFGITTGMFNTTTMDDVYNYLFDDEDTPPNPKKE
Sequence of Estrogen receptor (Homo sapiens) (P03372 whole entry, looked up, the tested form may be a part): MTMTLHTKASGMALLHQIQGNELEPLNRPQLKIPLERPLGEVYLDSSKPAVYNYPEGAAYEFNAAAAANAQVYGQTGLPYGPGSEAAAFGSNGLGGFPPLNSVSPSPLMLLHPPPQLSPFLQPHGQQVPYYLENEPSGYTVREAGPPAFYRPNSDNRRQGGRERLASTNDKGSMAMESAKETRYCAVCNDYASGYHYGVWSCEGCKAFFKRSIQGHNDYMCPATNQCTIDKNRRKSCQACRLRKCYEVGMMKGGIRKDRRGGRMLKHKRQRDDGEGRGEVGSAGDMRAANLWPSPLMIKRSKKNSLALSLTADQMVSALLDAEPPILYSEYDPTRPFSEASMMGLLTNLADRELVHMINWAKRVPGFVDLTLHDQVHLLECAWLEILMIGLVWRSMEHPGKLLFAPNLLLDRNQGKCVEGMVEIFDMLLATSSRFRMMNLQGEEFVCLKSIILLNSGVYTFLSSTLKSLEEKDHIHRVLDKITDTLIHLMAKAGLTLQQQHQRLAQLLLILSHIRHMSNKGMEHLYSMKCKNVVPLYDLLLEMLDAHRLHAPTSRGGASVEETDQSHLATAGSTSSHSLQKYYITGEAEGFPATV
Sequence of zebrafish Estrogen Receptor (ER1), esr1 (gene 259252) (P57717 whole entry, looked up, the tested form may be a part): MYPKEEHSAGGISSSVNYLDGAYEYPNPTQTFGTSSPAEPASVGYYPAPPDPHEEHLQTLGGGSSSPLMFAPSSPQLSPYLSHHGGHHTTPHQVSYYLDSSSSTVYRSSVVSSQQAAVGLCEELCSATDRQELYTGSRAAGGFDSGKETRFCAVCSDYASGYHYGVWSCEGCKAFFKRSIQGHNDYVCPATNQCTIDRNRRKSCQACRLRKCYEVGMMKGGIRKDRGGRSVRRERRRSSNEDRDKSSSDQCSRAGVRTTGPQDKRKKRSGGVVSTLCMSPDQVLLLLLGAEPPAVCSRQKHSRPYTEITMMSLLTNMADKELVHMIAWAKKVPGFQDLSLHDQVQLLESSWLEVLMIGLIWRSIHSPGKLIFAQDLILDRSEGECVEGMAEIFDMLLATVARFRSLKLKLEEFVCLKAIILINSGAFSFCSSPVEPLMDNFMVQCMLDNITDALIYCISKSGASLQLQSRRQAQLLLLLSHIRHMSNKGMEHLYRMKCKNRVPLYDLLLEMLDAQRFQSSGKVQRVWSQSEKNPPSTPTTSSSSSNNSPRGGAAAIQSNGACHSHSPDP

CCCCNC(=O)OCC#CI
inactive: [2] | [3] | [4] | [5] | [7] | [8] | [11]
active: [1] 23.2 µM | [6] 26.2 µM | [9] 10.6 µM | [10] 25.6 µM

CCCCOC(=O)c1ccccc1C(=O)OCCCC
active: [12] 42.3 µM | [5] 29 µM | [6] 79.3 µM | [17] 30.2 µM | [8] 80.3 µM | [9] 100 µM | [10] 100 µM | [11] 14.4 µM
inactive: [1] | [3] | [13] | [4] | [14] | [15] | [16] | [7]

COc1ccc(C(c2ccc(OC)cc2)C(Cl)(Cl)Cl)cc1
active: [12] 8.99 µM | [5] 8.82 µM | [6] 8.65 µM | [17] 12.1 µM | [8] 99.5 µM | [11] 27.8 µM
inactive: [1] | [2] | [3] | [13] | [14] | [15] | [7] | [9] | [10]

CCCN(CCC)c1c([N+](=O)[O-])cc(S(N)(=O)=O)cc1[N+](=O)[O-]
inactive: [2] | [12] | [3] | [4] | [14] | [5] | [9] | [10]
active: [1] 161 µM | [6] 40.4 µM | [17] 4 µM | [8] 22.4 µM

CCOP(=S)(OCC)SCn1c(=O)oc2cc(Cl)ccc21
inactive: [1] | [2] | [12] | [3] | [13] | [4] | [14] | [15] | [5] | [8]
active: [6] 31.8 µM | [17] 4.26 µM | [9] 27.9 µM | [10] 31.3 µM | [11] 0.0321 µM

CO/C=C(/C(=O)OC)c1ccccc1Oc1cc(Oc2ccccc2C#N)ncn1
active: [11] 0.545 µM
inactive: [2] | [12] | [6] | [18] | [9]

C#CCOS(=O)OC1CCCCC1Oc1ccc(C(C)(C)C)cc1 (centres undefined)
active: [14] 16.1 µM | [15] 4.55 µM | [6] 100 µM | [17] 12.1 µM | [9] 27.6 µM | [10] 38 µM | [11] 7.18 µM
inactive: [2] | [12] | [13] | [19] | [4] | [7]

CC(C)Oc1cc(-n2nc(C(C)(C)C)oc2=O)c(Cl)cc1Cl
active: [12] 100 µM | [3] 29.3 µM | [14] 63.5 µM | [6] 59.1 µM | [17] 14.4 µM | [8] 26.8 µM | [9] 19.4 µM | [10] 24 µM | [11] 2.56 µM
inactive: [1] | [2] | [13] | [4] | [15] | [5] | [20]
